# What was measured:
# Type in all cases: functional
# [1] = test system: Plasmodium falciparum; test: GSK_TCMDC: Inhibition of Plasmodium falciparum 3D7 in whole red blood cells, using parasite LDH activity as an index of growth. Test compounds present at 2uM
# [2] = test system: Plasmodium falciparum; test: GSK_TCMDC: Inhibition of Plasmodium falciparum Dd2 in whole red blood cells, using parasite LDH activity as an index of growth. Test compounds present at 2uM
# [3] = test system: HepG2; test: GSK_TCMDC: Percent inhibition of human HepG2 cell line. Test compounds present at 10uM.
smiles,measurement,setting,value
CCOc1cc(C(=O)NCCN2CCCCC2)ccc1-c1nc2cc(Cl)ccc2[nH]1,Inhibition,[1],99%
same,Inhibition,[2],8%
same,Inhibition,[3],4%
Cc1[nH]cnc1Cc1ccc2c(c1O)c1ccccc1n2C,Inhibition,[1],90%
same,Inhibition,[2],16%
same,Inhibition,[3],9%
CN1CCCC(CN2CCN(Cc3cccc(-c4ccc(-c5nc6cc(C(F)(F)F)ccc6[nH]5)cc4)c3)CC2)C1.O=C(O)C(F)(F)F (stereo not drawn),Inhibition,[1],99%
same,Inhibition,[2],96%
same,Inhibition,[3],100%
O=C(NCCc1ccc(Cl)c(Cl)c1)[C@@H]1CCCN1C(=O)c1ccc(O)c(-c2cccc(C(F)(F)F)c2)c1,Inhibition,[1],97%
same,Inhibition,[2],82%
same,Inhibition,[3],0%
CC(C)C[C@H](NC(=O)c1ccc(OCCN2CCOCC2)cc1)C(=O)N[C@H](/C=N/N1CCNC1=O)CCc1ccccc1,Inhibition,[1],89%
same,Inhibition,[2],94%
same,Inhibition,[3],1%
CNCCNCc1ccc(-c2ccc(-c3nc4cccc(C)c4[nH]3)cc2)cc1.O=C(O)C(F)(F)F,Inhibition,[1],96%
same,Inhibition,[2],79%
same,Inhibition,[3],19%
CCC1CN2CCc3cc(OC)c(OC)cc3C2CC1CC1NCCc2cc(OC)c(OC)cc21.Cl (stereo not drawn),Inhibition,[1],100%
same,Inhibition,[2],98%
same,Inhibition,[3],42%
CC(=O)Nc1ccc([N+](=O)[O-])c2c(Br)cccc12,Inhibition,[1],100%
same,Inhibition,[2],0%
same,Inhibition,[3],0%
CCCCCCCN1CCC(NC(=O)Nc2ccnc3ccc(OC)cc23)C(C(=O)OCC)C1.O=C(O)C(=O)O (stereo not drawn),Inhibition,[1],100%
same,Inhibition,[2],73%
same,Inhibition,[3],11%
CC(C)NCc1cccc(-c2ccc(NC(=O)c3cccc(C#N)c3)cc2)c1.O=C(O)C(F)(F)F,Inhibition,[1],100%
same,Inhibition,[2],95%
same,Inhibition,[3],22%
CC(=O)Nc1ccc(C(=O)N2CCN(c3ccnc4cc(Cl)ccc34)CC2)cc1.O=C(O)C(F)(F)F,Inhibition,[1],93%
same,Inhibition,[2],43%
same,Inhibition,[3],2%
O=C(Nc1cccc(-c2ccc(CN3CCCC3)cc2)c1)c1ccc(F)cc1.O=C(O)C(F)(F)F,Inhibition,[1],92%
same,Inhibition,[2],9%
same,Inhibition,[3],23%
COc1ccc2nccc([C@@H](O)CN3CCC(NC(=O)/C=C/c4ccnc5ccccc45)CC3)c2c1,Inhibition,[1],91%
same,Inhibition,[2],12%
same,Inhibition,[3],19%
Cc1nnsc1C(=O)Nc1ccc(-c2cccc(-c3nc4cccc(C)c4[nH]3)c2)cc1,Inhibition,[1],98%
same,Inhibition,[2],47%
same,Inhibition,[3],23%
CCN(CC)CCCNCc1ccc(-c2ccc(C(F)(F)F)cc2)cc1,Inhibition,[1],95%
same,Inhibition,[2],35%
same,Inhibition,[3],53%
C[C@H](NC(=O)[C@H](CCCCNC(=O)OC(C)(C)C)NC(=O)OC(C)(C)c1ccc(-c2ccccc2)cc1)C(=O)OCc1ccccc1,Inhibition,[1],97%
same,Inhibition,[2],1%
same,Inhibition,[3],4%
Cl.N#Cc1ccc2c(c1)CCN(CCC1CCC(NC(=O)c3cccc(-c4ccc(F)cc4)c3)CC1)CC2 (stereo not drawn),Inhibition,[1],92%
same,Inhibition,[2],10%
same,Inhibition,[3],32%
Oc1cc(Nc2ccnc3cc(I)ccc23)c(F)cc1Cl,Inhibition,[1],92%
same,Inhibition,[2],77%
same,Inhibition,[3],0%
COc1ccc(NC(=O)Nc2cc(C)nc3ccccc23)cc1Cl,Inhibition,[1],100%
same,Inhibition,[2],49%
same,Inhibition,[3],4%
Cc1nc(-c2cccc(Nc3nccc(NCC(O)c4ccc(C(F)(F)F)cc4)n3)c2)cs1 (stereo not drawn),Inhibition,[1],100%
same,Inhibition,[2],99%
same,Inhibition,[3],33%
FC(F)(F)c1ccc2[nH]c(-c3ccc(-c4cccc(CNCc5ccccc5)c4)cc3)nc2c1.O=C(O)C(F)(F)F,Inhibition,[1],100%
same,Inhibition,[2],43%
same,Inhibition,[3],0%
CO/C(=C\C=C\c1cc2cc(Cl)c(Cl)cc2[nH]1)C(=O)NCCCN1CCN(c2ccc(OC)cc2)CC1,Inhibition,[1],99%
same,Inhibition,[2],44%
same,Inhibition,[3],40%
CN(Cc1ccccc1)C(=O)CCNS(=O)(=O)c1cc(Br)cnc1N,Inhibition,[1],91%
same,Inhibition,[2],61%
same,Inhibition,[3],0%
CC(=O)O.COc1ccc(CNc2ccc3nc(N)nc(N)c3c2)cc1,Inhibition,[1],99%
same,Inhibition,[2],84%
same,Inhibition,[3],39%
CC(Oc1c(C2CCN(CCCCNC(=O)c3ccc(-c4ccc(Cl)cc4)cc3)CC2)ccc2c1CCCC2)C(N)=O (stereo not drawn),Inhibition,[1],99%
same,Inhibition,[2],16%
same,Inhibition,[3],100%
CC(C)c1cc2c(ccc3nc(N)nc(N)c32)o1,Inhibition,[1],99%
same,Inhibition,[2],37%
same,Inhibition,[3],66%
COc1cc(NC(=O)c2sc(-c3ccc(Cl)cc3)cc2NC(=O)c2cccnc2)ccc1OCCN1CCCC1,Inhibition,[1],94%
same,Inhibition,[2],77%
same,Inhibition,[3],38%
Clc1ccc(CNc2nc(NCCc3c[nH]cn3)nc(NC3CCCCC3)n2)cc1,Inhibition,[1],100%
same,Inhibition,[2],1%
same,Inhibition,[3],0%
CC(C)Nc1nc(NCCc2c[nH]cn2)nc(Nc2ccc(Oc3ccccc3)cc2)n1,Inhibition,[1],95%
same,Inhibition,[2],9%
same,Inhibition,[3],0%
Cc1cccc2nc(-c3cccc(-c4ccc(NC(=O)C(C)(C)c5ccccn5)cc4)c3)[nH]c12,Inhibition,[1],97%
same,Inhibition,[2],4%
same,Inhibition,[3],0%
CC(C)C[C@H](Nc1ccnc(NCC2CCCCC2)n1)C(=O)NCCc1ccccc1.O=C(O)C(F)(F)F,Inhibition,[1],88%
same,Inhibition,[2],66%
same,Inhibition,[3],10%
O=C(Cn1c(=O)cnc2ccccc21)Nc1cccc(C(=O)Nc2cccc(C(F)(F)F)c2)c1,Inhibition,[1],90%
same,Inhibition,[2],66%
same,Inhibition,[3],0%
Cc1cc(CN2CC[C@H](NC(=O)c3ccc(Cl)c(Cl)c3)C2)ccc1OCCCN(C)C.O=C(O)C(F)(F)F,Inhibition,[1],99%
same,Inhibition,[2],35%
same,Inhibition,[3],41%
COc1cccc(-c2nc3c(N4CCN(c5ccncc5)CC4)cccc3n2CC2CCCCCN2)n1.O=C(O)C(F)(F)F (stereo not drawn),Inhibition,[1],91%
same,Inhibition,[2],31%
same,Inhibition,[3],12%
CC(C)NCc1ccc(-c2cccc(NC(=O)c3ccc(Cl)cc3)c2)cc1.O=C(O)C(F)(F)F,Inhibition,[1],100%
same,Inhibition,[2],82%
same,Inhibition,[3],20%
Br.CC1(C)NC(N)=NC(=N)N1OCCCc1cc(Cl)c(Cl)cc1Cl,Inhibition,[1],95%
same,Inhibition,[2],96%
same,Inhibition,[3],55%
O=C(O)C(F)(F)F.O=S(=O)(NC1CCN(c2ccnc3cc(Cl)ccc23)C1)c1cccs1 (stereo not drawn),Inhibition,[1],100%
same,Inhibition,[2],76%
same,Inhibition,[3],6%
NC1CCN(c2nc(NCCCc3ccc(O)cc3)nc(NCc3ccccc3-c3ccc(C(F)(F)F)cc3)n2)CC1.O=C(O)C(F)(F)F,Inhibition,[1],100%
same,Inhibition,[2],88%
same,Inhibition,[3],15%
CC1(C)C2C=C(CN3CCC(NC(=O)Nc4ccc(Cl)c(Cl)c4)CC3)C1CC2 (stereo not drawn),Inhibition,[1],100%
same,Inhibition,[2],33%
same,Inhibition,[3],28%
Cc1cc(N2CCCN(C)CC2)nc(Nc2ccc(Cl)cc2)n1,Inhibition,[1],96%
same,Inhibition,[2],11%
same,Inhibition,[3],8%
CCC(O)(C#Cc1c(C)nc(N)nc1N)CC,Inhibition,[1],97%
same,Inhibition,[2],0%
same,Inhibition,[3],63%
CC(=O)Nc1ccc(CN(Cc2cccc(OC(C)(C)C)c2)Cc2ccc3c(c2)OCCO3)cc1,Inhibition,[1],95%
same,Inhibition,[2],96%
same,Inhibition,[3],0%
CC1CCN(CC[C@H]2CCCN2S(=O)(=O)c2cccc(NC(=O)c3cc4ccccc4s3)c2)CC1,Inhibition,[1],97%
same,Inhibition,[2],41%
same,Inhibition,[3],28%
Cn1nccc1C(=O)NCCNCc1cccc(-c2ccc(-c3nc4cc(C(F)(F)F)ccc4[nH]3)s2)c1.O=C(O)C(F)(F)F,Inhibition,[1],100%
same,Inhibition,[2],99%
same,Inhibition,[3],36%
CC1(C)NC(N)=NC(=N)N1OCOc1ccc(Cl)cc1.Cl,Inhibition,[1],94%
same,Inhibition,[2],96%
same,Inhibition,[3],68%
COc1cc(SC)c(Br)cc1-c1nc2ccncc2[nH]1,Inhibition,[1],91%
same,Inhibition,[2],9%
same,Inhibition,[3],5%
Cl.Fc1ccc2ncc(Cl)c(CCN3CCC(NCc4cc5c(cn4)OCCO5)CC3)c2c1,Inhibition,[1],93%
same,Inhibition,[2],20%
same,Inhibition,[3],24%
CCC[C@@H]([C@@H](CC1CCC(C)CC1)C(=O)N[C@@H](CCCCNC(=O)c1ccccn1)C(=O)Nc1nccs1)N(O)C=O (stereo partly drawn),Inhibition,[1],100%
same,Inhibition,[2],79%
same,Inhibition,[3],25%
CCOc1ccc(C(=O)Nc2cc(Br)c3c(c2)CNCC3)cc1Br.Cl,Inhibition,[1],96%
same,Inhibition,[2],21%
same,Inhibition,[3],18%
COc1cccc(C=NN=c2cc(C)[nH]c3ccccc23)c1,Inhibition,[1],100%
same,Inhibition,[2],46%
same,Inhibition,[3],16%
O=C(/C=C/c1ccc(Cl)c(Cl)c1)N1CCN(C(=O)Nc2cccc(C(F)(F)F)c2)CC1,Inhibition,[1],99%
same,Inhibition,[2],100%
same,Inhibition,[3],53%
Cc1cc(C(=O)Nc2ccc(C)c(-c3nc(N(C(=O)c4ccc(F)c(C)c4)C4CCNCC4)nc4c3ccc(=O)n4-c3c(F)cccc3F)c2)ccc1F,Inhibition,[1],99%
same,Inhibition,[2],99%
same,Inhibition,[3],4%
O=C(NC1CCN(c2ccnc3cc(Cl)ccc23)C1)c1ccc(F)cc1F.O=C(O)C(F)(F)F (stereo not drawn),Inhibition,[1],100%
same,Inhibition,[2],100%
same,Inhibition,[3],31%
Cc1cc2c(cc1C(F)(F)F)N(C(=O)Nc1cccc(C(=O)NC3CCN(Cc4ccccc4)CC3)c1)CC2,Inhibition,[1],91%
same,Inhibition,[2],0%
same,Inhibition,[3],19%
O=C(Nc1ccc(-c2nc3ccccc3[nH]2)cc1)c1ccc(S(=O)(=O)N2CCCCC2)cc1,Inhibition,[1],95%
same,Inhibition,[2],6%
same,Inhibition,[3],23%
O=C(/C=C/c1ccc(Cl)c(Cl)c1)NCCCCCN1CCCN(C(=O)Nc2cccc(F)c2)CC1,Inhibition,[1],97%
same,Inhibition,[2],4%
same,Inhibition,[3],20%
CN1CCC(C(=O)N(Cc2ccc(-c3ccc(CNCCc4ccc(S(C)(=O)=O)cc4)cn3)cc2)C2CCN(Cc3ccccc3)CC2)CC1.O=C(O)C(F)(F)F,Inhibition,[1],100%
same,Inhibition,[2],95%
same,Inhibition,[3],11%
Nc1nc(N)c2cc(NS(=O)(=O)c3ccc(-c4ccccc4)cc3)ccc2n1,Inhibition,[1],100%
same,Inhibition,[2],54%
same,Inhibition,[3],7%
COc1cc(CNCCC(C)C)ccc1OCc1cccc(COc2ccc(CNCCC(C)C)cc2OC)c1.Cl,Inhibition,[1],99%
same,Inhibition,[2],20%
same,Inhibition,[3],97%
CC1CCCN(S(=O)(=O)c2ccc(NC(=O)c3cc(-c4ccccc4O)n[nH]3)cc2)C1 (stereo not drawn),Inhibition,[1],93%
same,Inhibition,[2],49%
same,Inhibition,[3],12%
O=C(NCC1CCN(CC2CCCCC2)C1)c1cc(-c2cccc(C(F)(F)F)c2)cs1.O=C(O)C(F)(F)F (stereo not drawn),Inhibition,[1],96%
same,Inhibition,[2],21%
same,Inhibition,[3],47%

# — ChEMBL document CHEMBL1157539, “Thousands of chemical starting points for antimalarial lead identification” (Nature, 2010)
